NFkB transloc inh – inhibitors of IL-1B driven NFkB p65 nuclear import, primary screen, imaging, HUVEC, IL-1B stimulus, high-content imaging. HUVEC IL-1B NFkB p65 nuclear translocation imaging. AID 796, 2007. 94,000 compounds, 0.43% hits. inhibition, % at 2 µM;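 active means inhibition above about 30% together with a positive call from visual inspection of the well image, limit read from the data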;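 further: nuclear over cytoplasmic p65 intensity ratio measured by imaging; 0% = IL-1B stimulated DMSO wells and 100% = unstimulated DMSO wells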
ERa SRC1 pot – enhancers of ERα–SRC-1 coactivator binding, primary screen, biochemical, TR-FRET, ERα LBD, low estradiol. TR-FRET ERalpha-LBD/SRC-Cy5 coactivator binding, 2 h; 100 = basal binding, no effect. coactivator binding (% of control), % at 25.6 µM. 86,000 compounds, 1.3% hits. AID 639, 2007; in the data active means activity above about 200%;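 further: binding measured in presence of low estradiol as agonist stimulus; 0% = peptide alone without receptor and 100% = receptor with peptide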
ERb coact inh – inhibitors of ERβ-SRC1 coactivator interaction, primary screen, biochemical, TR-FRET, ERβ LBD, SRC-1 peptide; TR-FRET ER-beta LBD / SRC1-Cy5 peptide binding; receptor agonist-loaded with 1 µM estradiol; inhibition, % at 25.6 µM; 86,000 compounds, 1.3% hits; AID 633, 2007;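 active means compounds whose percent inhibition of the receptor-coactivator binding signal exceeds about 50% in the single-dose screen, limit read from the data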;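 further: 0% = receptor plus peptide wells without compound and 100% = peptide-only wells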
Target sequence (Q92731 whole entry, looked up, the tested form may be a part): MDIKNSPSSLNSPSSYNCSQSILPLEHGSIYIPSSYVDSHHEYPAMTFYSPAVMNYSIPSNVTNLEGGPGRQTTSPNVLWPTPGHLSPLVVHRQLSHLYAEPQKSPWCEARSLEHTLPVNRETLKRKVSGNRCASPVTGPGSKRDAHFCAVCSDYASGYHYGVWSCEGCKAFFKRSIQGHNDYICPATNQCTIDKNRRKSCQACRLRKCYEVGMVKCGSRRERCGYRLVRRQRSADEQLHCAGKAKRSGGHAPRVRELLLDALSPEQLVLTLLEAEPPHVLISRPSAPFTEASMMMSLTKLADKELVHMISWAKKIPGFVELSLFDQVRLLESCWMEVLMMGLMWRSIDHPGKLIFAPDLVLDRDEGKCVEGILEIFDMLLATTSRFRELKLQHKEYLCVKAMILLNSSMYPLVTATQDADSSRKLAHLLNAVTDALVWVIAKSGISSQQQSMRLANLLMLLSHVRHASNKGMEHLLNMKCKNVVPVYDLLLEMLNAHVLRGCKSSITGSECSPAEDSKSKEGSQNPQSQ
NFkB transloc pot – enhancers of NFkB p65 translocation in HUVEC – imaging, IL-1B stimulus, high-content imaging, primary screen | activation, % at 2 µM | HUVEC IL-1B NFkB p65 nuclear translocation imaging | 94,000 compounds, 0.3% hits;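 active means activation above 40%, about the mean plus 3 SD, also judged a hit on visual image review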;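 further: percent activation is computed from the nuclear over cytoplasmic p65 intensity ratio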
HUVEC tox IL1B – cytotoxicity in IL-1B stimulated HUVEC, primary screen, cytotoxicity control for IL-1B NFkB translocation project, imaging, Hoechst nuclear count, IL-1B stimulus | cell count reduction, % at 2 µM | HUVEC cell count loss | 94,000 compounds, 0.41% hits;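 active means cell count reduction more than 3 SD above the screen-wide mean, cut at about 70% in these data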;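 further: normalized per plate to untreated control cells as the no-loss baseline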
ERa SRC1 inh – ERα–SRC-1 coactivator interaction inhibitors, primary screen, biochemical, TR-FRET, ERα LBD, estradiol-bound; inhibition, % at 25.6 µM; TR-FRET ER-alpha LBD / SRC-1 peptide; AID 629, 2007; Estrogen receptor (Homo sapiens), P03372; 86,000 compounds, 1.7% hits; in the data active means inhibition above about 50%;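 further: 0% = receptor plus peptide control and 100% = peptide only without receptor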
An asterisk follows results filed as active; [ ] = another dose, or the depositor's remark. Rows were chosen to be rich in hits. Some 3.6% of all compounds tested hit in one or more screens of this group.

For O=C(CSc1nnc(-c2cccs2)n1-c1ccccc1)Nc1ccccc1 the results were NFkB transloc inh -52, ERa SRC1 pot 969*[fluorescence artefact?], ERb coact inh 11, NFkB transloc pot inconclusive, HUVEC tox IL1B -20 and ERa SRC1 inh -31.
For CCOc1ccc(OCc2ccc(C(=O)N3N=C(C(F)F)CC3(O)C(F)F)o2)cc1 (stereo unspecified) the results were NFkB transloc inh -45, NFkB transloc pot 45* and HUVEC tox IL1B -16.
O=C(Nc1ccc(F)cc1F)c1noc2c1CCC2 was read as ERa SRC1 pot 38, ERb coact inh 91*[fluorescence artefact?] and ERa SRC1 inh 86*[fluorescence artefact?].
Screening CCN(CC)CCNC(=O)c1cc(Cl)c(N)cc1OC returned ERa SRC1 pot 109, ERb coact inh 56* and ERa SRC1 inh -9.
COc1ccc(-n2c(=O)c3c4c(sc3n3c(C)nnc23)CCCC4)cc1 was read as NFkB transloc inh -17, ERa SRC1 pot 113, ERb coact inh -3, NFkB transloc pot 17, HUVEC tox IL1B 0 and ERa SRC1 inh -3.
Screening CC(OC(=O)C1CCN(S(=O)(=O)c2ccc(Cl)cc2)CC1)C(=O)N1CCc2ccccc21 (stereo unspecified) returned NFkB transloc inh -13, ERa SRC1 pot 92, ERb coact inh 11, NFkB transloc pot 13, HUVEC tox IL1B 30 and ERa SRC1 inh -8.
Fc1ccc(OCc2nnc(SCCN3CCOCC3)o2)cc1 was read as NFkB transloc inh -39, ERa SRC1 pot 115, ERb coact inh -11, NFkB transloc pot 39, HUVEC tox IL1B -26 and ERa SRC1 inh -4.
COc1cc(C2=NOC(C(=O)NCc3ccc(F)cc3)C2)cc(OC)c1OC (stereo unspecified) was read as NFkB transloc inh 28, NFkB transloc pot -28 and HUVEC tox IL1B 20.
Clc1ccc(Br)cc1-c1nc(-c2ccncc2)no1 was read as NFkB transloc inh 12, ERa SRC1 pot 246*[fluorescence artefact?], ERb coact inh 27, NFkB transloc pot -12, HUVEC tox IL1B 10 and ERa SRC1 inh 34.
Screening O=C/C(=C\Nc1ccc(Cl)cn1)c1nc2ccccc2o1 returned NFkB transloc inh 4, ERa SRC1 pot 165, ERb coact inh 32, NFkB transloc pot -4, HUVEC tox IL1B -9 and ERa SRC1 inh 54*[fluorescence artefact?].
For CCC(Sc1nc2ccccc2c2nc3ccccc3n12)C(=O)NCc1ccco1 (stereo unspecified) the results were NFkB transloc inh -14, ERa SRC1 pot 247*[fluorescence artefact?], ERb coact inh 61*[fluorescence artefact?], NFkB transloc pot 14, HUVEC tox IL1B -2 and ERa SRC1 inh 77*[fluorescence artefact?].
`CCC(=O)Nc1ccc(S(=O)(=O)Nc2ncccn2)cc1` gave NFkB transloc inh 3, NFkB transloc pot -3 and HUVEC tox IL1B -2.
COC(=O)C1=C(C)NC(=O)C1(NS(=O)(=O)c1ccc(NC(C)=O)cc1)C(F)(F)F (stereo unspecified) was read as NFkB transloc inh -2, ERa SRC1 pot 86, ERb coact inh -4, NFkB transloc pot 2, HUVEC tox IL1B 37 and ERa SRC1 inh -3.
`Cc1occc1-c1nnc(SCc2cc(=O)n3cc(Br)ccc3n2)n1C` gave NFkB transloc inh 4, ERa SRC1 pot 121, ERb coact inh 53*, NFkB transloc pot -3, HUVEC tox IL1B -10 and ERa SRC1 inh 61*.
For O=C(NCCN1CCOCC1)c1ccc(Cl)cc1[N+](=O)[O-] the results were NFkB transloc inh -2, NFkB transloc pot 3 and HUVEC tox IL1B 14.
For Cn1c(=O)c2c(SCc3cccnc3)nc(C3CC3)nc2n(C)c1=O the results were NFkB transloc inh -4, ERa SRC1 pot 91, ERb coact inh 6, NFkB transloc pot 4, HUVEC tox IL1B -4 and ERa SRC1 inh -9.
For Cc1ccc(C)c(SCC(=O)NCc2ccco2)c1 the results were NFkB transloc inh -18, ERa SRC1 pot 85, ERb coact inh -3, NFkB transloc pot 18, HUVEC tox IL1B 12 and ERa SRC1 inh -5.
Screening Cc1cc(Cl)ccc1OCC(=O)OC(C)C(=O)N(C)C (stereo unspecified) returned NFkB transloc inh 0, ERa SRC1 pot 60, ERb coact inh 57*, NFkB transloc pot 0, HUVEC tox IL1B 0 and ERa SRC1 inh 51*.
`CCSc1nc2c(cnn2-c2ccc(C)cc2)c(=O)[nH]1` gave ERa SRC1 pot 628*, ERb coact inh 23 and ERa SRC1 inh -19.
`O=C(CCN1C(=O)c2ccccc2C1=O)N1CCC(c2ccccc2)C1` (stereo unspecified) gave NFkB transloc inh -10, ERa SRC1 pot 146, ERb coact inh 8, NFkB transloc pot 10, HUVEC tox IL1B -2 and ERa SRC1 inh 1.
Cc1ccc(OCCn2c(C)c(/C=N/n3cnnc3)c3ccccc32)cc1 was read as NFkB transloc inh -14, NFkB transloc pot 14 and HUVEC tox IL1B 8.
Screening COc1cc(NC(=O)CSc2nc3ccccc3c(=O)n2C)ccc1NC(=O)c1ccco1 returned NFkB transloc inh 9, ERa SRC1 pot 129, ERb coact inh 50, NFkB transloc pot -9, HUVEC tox IL1B -2 and ERa SRC1 inh 63*.
`O=C(Cn1c(=O)n(Cc2ccco2)c(=O)c2c3c(sc21)CCCC3)Nc1ccccc1` gave NFkB transloc inh -3, ERa SRC1 pot 107, ERb coact inh -12, NFkB transloc pot 3, HUVEC tox IL1B 3 and ERa SRC1 inh -9.
C=CCOc1nc2c(c(=O)n(C)c(=O)n2C)n1C was read as NFkB transloc inh -1, NFkB transloc pot 1 and HUVEC tox IL1B 85*.
Screening Cc1nc(-c2cccc(S(=O)(=O)N3CCCC(C)C3)c2)cs1 (stereo unspecified) returned NFkB transloc inh -39, ERa SRC1 pot 104, ERb coact inh -6, NFkB transloc pot 39, HUVEC tox IL1B 4 and ERa SRC1 inh -5.
`CC(=O)C1=C(C)NC(SCSc2ccccc2)=C(C#N)C1c1cccnc1` (stereo unspecified) gave NFkB transloc inh -5, ERa SRC1 pot 88, ERb coact inh 4, NFkB transloc pot 5, HUVEC tox IL1B -11 and ERa SRC1 inh 4.
`O=C/C(=C\Nc1ccc(Cl)cn1)c1nc2cc(Cl)ccc2o1` gave NFkB transloc inh -50, ERa SRC1 pot 40, ERb coact inh 56*[fluorescence artefact?], NFkB transloc pot 50*, HUVEC tox IL1B -8 and ERa SRC1 inh 88*[fluorescence artefact?].
